Assay results published in PubChem BioAssay (EPA / NIEHS).
Records with an inconclusive call do not appear. Calls of active or inactive are those of the source. How the source made its calls, unless noted: active means hit-call score of the fitted dose curve at least 0.9, where 1 is the maximum; inconclusive means response in the unintended direction; inactive means score below 0.9.

Experiments:
[1] = target: Thyroid hormone receptor alpha (Rattus norvegicus) + Thyroid hormone receptor beta (Rattus norvegicus) (UniProt P18113+P63059); assay: TOX21_TR_LUC_GH3_Antagonist_Followup: Tox21 GH3 Thyroid Hormone Receptor Antagonism Luciferase Follow-Up Assay (AID 2283942)
How it was run: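 Antagonist mode: GH3 cells seeded 1,500/well, compounds at 15 concentrations (92 uM to 5nM final) plus T3 at 1.0 nM final, 24 h at 37C. Luciferase read with ONE-Glo after 30 min at room temperature.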

[2] = target: THRB (gene 7068) (UniProt P10828); assay: TOX21_TRB_BLA_Antagonist_Followup_ratio: Tox21 Thyroid Hormone Receptor beta Antagonism Beta-lactamase (BLA) Follow-Up Assay, Ratio (AID 2283958)
How it was run: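 HEK293T cells with a GAL4-TRb LBD fusion and UAS-bla reporter, 3,000 cells/well in phenol red-free DMEM with 2% charcoal-stripped FBS. Exposed 18 h at 37C to 11 concentrations in triplicate; CCF4 460:530 nm ratio after 2 h, DMSO-referenced.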

[3] = TOX21_TRB_BLA_Antagonist_Followup_viability: Viability Assessment in the Tox21 Thyroid Hormone Receptor beta Antagonism Beta-lactamase (BLA) Follow-Up Assay (AID 2283961)
How it was run: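 ATP-based CellTiter-Glo luminescence (30 min, room temperature) run in the same wells as the TRβ-bla readout. Cells: GeneBLAzer HEK293T expressing GAL4-TRβ LBD, exposed 18 h at 37C to compounds at 11 concentrations in triplicate, stripped-serum medium.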

[4] = target: THRB (gene 7068) (UniProt P10828); assay: TOX21_TRB_COA_Antagonist_Followup_ratio: Tox21 Thyroid Hormone Receptor beta Antagonism through Coactivator Recruitment Follow-Up Assay, Ratio (AID 2283967)
How it was run: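 Cell-free TR-FRET: GST-TRb LBD (5.0 nM) with fluorescein-SRC-2 peptide (200 nM) and Tb anti-GST antibody (2 nM), 0.10% BSA. 520:495 nm emission ratio normalized to DMSO (0%) and T3 (100%).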

[5] = target: Retinoic acid receptor RXR-alpha (Homo sapiens) (UniProt P19793); assay: TOX21_TR_RXR_BLA_Antagonist_Followup_ratio: Tox21 Thyroid Hormone Receptor beta Retinoid X Receptor alpha (RXRa) Antagonism Beta-lactamase (BLA) Follow-Up Assay, Ratio (AID 2283972)
How it was run: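 After 5 h attachment at 37C, HEK293T RXRa-bla cells (2,500/well, 2% charcoal-stripped FBS, no phenol red) received compounds at 11 concentrations in triplicate for 16 h. Beta-lactamase read as 460:530 nm ratio after 2 h RT substrate loading.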

[6] = TOX21_TR_RXR_BLA_Antagonist_Followup_viability: Viability Assessment in the Tox21 Thyroid Hormone Receptor beta Retinoid X Receptor alpha (RXRa) Antagonism Beta-lactamase (BLA) Follow-Up Assay (AID 2283979)
How it was run: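 RXRa-bla HEK293T cells (2,500/well, phenol red-free DMEM, 2% charcoal-stripped FBS) were attached 5 h, then exposed to compounds at 11 concentrations in triplicate for 16 h at 37C. Viability measured by CellTiter-Glo ATP luminescence, bidirectional fitting versus DMSO.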

[7] = TOX21_PR_BLA_Followup_Agonist_viability: Viability Assessment in the Tox21 HEK293 Progesterone Receptor (PR) Agonism Beta-lactamase Follow-Up Assay (AID 2283935);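 further: signal loss means lower viability so actives are cytotoxic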
How it was run: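 PR-UAS-bla HEK293T cells in 2% charcoal-stripped FBS medium, plated 6 hr before compound addition, exposed 16 hr at 37C. Viability read by CellTiter-Glo ATP luminescence after 30 min at room temperature, in the same wells as the beta-lactamase readout.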

[8] = TOX21_PR_BLA_Followup_Antagonist_viability: Viability Assessment in the Tox21 HEK293 Progesterone Receptor (PR) Antagonism Beta-lactamase Follow-Up Assay (AID 2283936);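 further: hits lower the luminescence signal meaning cytotoxicity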
How it was run: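 PR-UAS-bla HEK293T cells (3,000/well, 2% charcoal-stripped FBS) given compound plus R5020 agonist, 16 h at 37C. CellTiter-Glo added after bla read, 30 min at room temperature; luminescence loss indicates cytotoxicity.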

[9] = target: PGR (gene 5241) (UniProt P06401); assay: TOX21_PR_LUC_Followup_Agonist: Tox21 HEK293 Progesterone Receptor (PR) Agonism Luciferase Follow-Up Assay (AID 2283937; active means hit-call score of the fitted dose curve at least 0.9, where 1 is the maximum; inactive means score below 0.9)
How it was run: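 HEK293-PR-A-luc cells, conditioned 5 days in 10% charcoal-stripped FBS medium, seeded 3,000/well for 5 h, then compound-treated 16 h at 37C. ONE-Glo luminescence read after 30 min at room temperature; gain of signal versus DMSO.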

[10] = target: PGR (gene 5241) (UniProt P06401); assay: TOX21_PR_LUC_Followup_Antagonist: Tox21 HEK293 Progesterone Receptor (PR) Antagonism Luciferase Follow-Up Assay (AID 2283938);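 further: curve fitted upward as signal gain over DMSO baseline despite antagonist label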
How it was run: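 Luminescence from ONE-Glo was measured 30 min after reagent addition, following 16 h exposure of HEK293-PR-A-luc cells (3,000/well, plated 5 h earlier) to DMSO-dissolved compounds at 37C; DMSO served as baseline.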

[11] = TOX21_PR_LUC_Followup_Antagonist_viability: Viability Assessment in the Tox21 HEK293 Progesterone Receptor (PR) Antagonism Luciferase Follow-Up Assay (AID 2283940)
How it was run: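 HEK293-PR-A-luc cells kept in charcoal-stripped FBS medium were plated 5 h before compound addition, then exposed 16 h at 37C; viability read as cellular ATP by luciferase luminescence, loss of signal indicating cytotoxicity.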

[12] = TOX21_PR_LUC_Followup_Agonist_viability: Viability Assessment in the Tox21 HEK293 Progesterone Receptor (PR) Agonism Luciferase Follow-Up Assay (AID 2283941);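 further: loss of signal means cytotoxicity so actives lower viability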
How it was run: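 HEK293-PR-A-luc cells, kept in 10% charcoal-stripped FBS medium, were treated with compounds for 16 h at 37C. Viability read as cellular ATP by luciferase-coupled luminescence; loss of signal indicates cytotoxicity.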

[13] = CCTE_Harrill_HTTr_Viability_DMEM_6hr: (Pilot) CCTE's 6-hour Cell Viability Assessment for the High-Throughput Transcriptomics (HTTr) Platform, in MCF-7 cells cultured in DMEM + 10% fetal bovine serum, Harrill Lab (AID 2283973; active means hit-call score of the fitted dose curve at least 0.9, where 1 is the maximum; inactive means score below 0.9)
How it was run: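 MCF-7 cells in DMEM + 10% FBS, eight-point dilution series, 6 h exposure. Membrane integrity by propidium iodide exclusion with high-content imaging; bidirectional fit versus DMSO.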

[14] = CCTE_Harrill_HTTr_Viability_DMEM_12hr: (Pilot) CCTE's 12-hour Cell Viability Assessment for the High-Throughput Transcriptomics (HTTr) Platform, in MCF-7 cells cultured in DMEM + 10% fetal bovine serum, Harrill Lab (AID 2283974; active means hit-call score of the fitted dose curve at least 0.9, where 1 is the maximum; inactive means score below 0.9)
How it was run: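 MCF-7 cells in DMEM + 10% FBS exposed 12 h to an eight-point dilution series; membrane integrity scored by propidium iodide exclusion with high-content imaging, bidirectional fitting versus DMSO.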

[15] = CCTE_Harrill_HTTr_Viability_DMEM_24hr: (Pilot) CCTE's 24-hour Cell Viability Assessment for the High-Throughput Transcriptomics (HTTr) Platform, in MCF-7 cells cultured in DMEM + 10% fetal bovine serum, Harrill Lab (AID 2283975; active means hit-call score of the fitted dose curve at least 0.9, where 1 is the maximum; inactive means score below 0.9)
How it was run: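 MCF-7 cells in DMEM with 10% FBS exposed for 24 hours to an eight-point dilution series. Membrane integrity by propidium iodide exclusion with high content imaging; bidirectional fit against DMSO.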

[16] = CCTE_Harrill_HTTr_Viability_PRF_DMEM_6hr: (Pilot) CCTE's 6-hour Cell Viability Assessment for the High-Throughput Transcriptomics (HTTr) Platform, in MCF-7 cells cultured phenol red-free DMEM + 10% charcoal-stripped fetal bovine serum, Harrill Lab (AID 2283976; active means hit-call score of the fitted dose curve at least 0.9, where 1 is the maximum; inactive means score below 0.9)
How it was run: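 MCF-7 cells in phenol red-free DMEM with 10% charcoal-stripped FBS exposed 6 hours to an eight-point dilution series. Propidium iodide exclusion imaged; curves fitted bidirectionally against DMSO.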

[17] = CCTE_Harrill_HTTr_Viability_PRF_DMEM_12hr: (Pilot) CCTE's 12-hour Cell Viability Assessment for the High-Throughput Transcriptomics (HTTr) Platform, in MCF-7 cells cultured in phenol red-free DMEM + 10% charcoal-stripped fetal bovine serum, Harrill Lab (AID 2283977; active means hit-call score of the fitted dose curve at least 0.9, where 1 is the maximum; inactive means score below 0.9)
How it was run: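 MCF-7 cells in phenol red-free DMEM with 10% charcoal-stripped FBS exposed 12 hours to an eight-point dilution series. Viability assessed by high-content imaging of propidium iodide exclusion; bidirectional fit versus DMSO.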

[18] = CCTE_Harrill_HTTr_Viability_PRF_DMEM_24hr: (Pilot) CCTE's 24-hour Cell Viability Assessment for the High-Throughput Transcriptomics (HTTr) Platform, in MCF-7 cells cultured in phenol red-free DMEM + 10% charcoal-stripped fetal bovine serum, Harrill Lab (AID 2283980; active means hit-call score of the fitted dose curve at least 0.9, where 1 is the maximum; inactive means score below 0.9)
How it was run: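 MCF-7 cells in phenol red-free DMEM with 10% charcoal-stripped FBS, eight-point dilution series, 24 h exposure. Membrane integrity by propidium iodide exclusion with high content imaging; bidirectional fit vs DMSO.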

[19] = CCTE_Harrill_HTTr_Apoptosis_DMEM_6hr: (Pilot) CCTE's 6-hour Apoptosis Assessment for the High-Throughput Transcriptomics (HTTr) Platform, in MCF-7 cells cultured in DMEM + 10% fetal bovine serum, Harrill Lab (AID 2283981; active means hit-call score of the fitted dose curve at least 0.9, where 1 is the maximum; inactive means score below 0.9)
How it was run: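 Caspase-3/7 activation read by high content imaging with CellEvent Caspase 3/7 Green in MCF-7 cells (DMEM + 10% FBS), 6 h after dosing; eight-point dilution series. Bidirectional fitting relative to DMSO baseline.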

[20] = target: THRA (gene 7067) (UniProt P10827); assay: TOX21_TRA_COA_Antagonist_Followup_ratio: Tox21 Thyroid Hormone Receptor alpha Antagonism through Coactivator Recruitment Follow-Up Assay, Ratio (AID 2283953)
How it was run: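 520:495 nm emission ratio (excitation 340 nm) reports fluorescein-SRC-2 peptide recruitment to GST-TRα LBD by TR-FRET with Tb anti-GST antibody. Values were normalized to DMSO (0%) and T3 control wells (100%); loss of signal indicated antagonism.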

Sequence of THRA (gene 7067) (P10827 whole entry, looked up, the tested form may be a part): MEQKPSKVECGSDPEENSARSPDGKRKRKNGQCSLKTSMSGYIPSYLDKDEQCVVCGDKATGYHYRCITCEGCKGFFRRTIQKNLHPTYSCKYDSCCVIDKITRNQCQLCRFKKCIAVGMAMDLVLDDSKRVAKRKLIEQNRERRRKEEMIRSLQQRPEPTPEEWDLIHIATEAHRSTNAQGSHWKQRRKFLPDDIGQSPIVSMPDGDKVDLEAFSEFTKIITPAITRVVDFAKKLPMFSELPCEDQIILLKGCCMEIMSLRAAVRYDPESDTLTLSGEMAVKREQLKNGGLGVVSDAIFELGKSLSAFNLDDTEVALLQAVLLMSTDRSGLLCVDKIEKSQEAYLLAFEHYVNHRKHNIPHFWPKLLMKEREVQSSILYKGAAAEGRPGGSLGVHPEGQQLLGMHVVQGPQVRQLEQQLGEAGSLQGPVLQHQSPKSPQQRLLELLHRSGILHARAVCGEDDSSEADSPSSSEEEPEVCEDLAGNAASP
Sequence of Retinoic acid receptor RXR-alpha (Homo sapiens) (P19793 whole entry, looked up): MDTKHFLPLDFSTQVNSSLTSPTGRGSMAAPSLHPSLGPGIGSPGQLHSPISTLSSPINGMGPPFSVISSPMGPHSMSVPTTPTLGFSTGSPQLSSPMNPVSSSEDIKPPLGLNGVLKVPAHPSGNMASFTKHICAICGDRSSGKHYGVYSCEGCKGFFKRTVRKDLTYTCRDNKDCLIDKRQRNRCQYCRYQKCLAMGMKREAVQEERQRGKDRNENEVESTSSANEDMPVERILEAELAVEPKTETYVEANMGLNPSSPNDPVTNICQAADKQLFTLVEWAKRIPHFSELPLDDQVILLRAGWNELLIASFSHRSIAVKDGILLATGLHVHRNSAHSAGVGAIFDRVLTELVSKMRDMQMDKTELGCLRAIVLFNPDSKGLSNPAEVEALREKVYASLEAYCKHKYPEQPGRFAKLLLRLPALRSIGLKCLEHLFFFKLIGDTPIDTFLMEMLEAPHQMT
Sequence of THRB (gene 7068) (P10828 whole entry, looked up, the tested form may be a part): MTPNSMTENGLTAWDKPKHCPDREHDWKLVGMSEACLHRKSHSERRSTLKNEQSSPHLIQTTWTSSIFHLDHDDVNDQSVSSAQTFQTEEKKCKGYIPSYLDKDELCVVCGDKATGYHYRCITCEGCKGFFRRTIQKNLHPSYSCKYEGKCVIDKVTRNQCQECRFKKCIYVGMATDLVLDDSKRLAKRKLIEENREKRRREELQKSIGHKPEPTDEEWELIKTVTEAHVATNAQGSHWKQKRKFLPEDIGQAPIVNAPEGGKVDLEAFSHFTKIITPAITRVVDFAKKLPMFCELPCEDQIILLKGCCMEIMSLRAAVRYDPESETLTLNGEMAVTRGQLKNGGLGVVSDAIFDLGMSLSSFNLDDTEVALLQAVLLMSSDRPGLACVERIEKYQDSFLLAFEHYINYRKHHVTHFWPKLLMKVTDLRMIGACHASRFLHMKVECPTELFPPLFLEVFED
Sequence of PGR (gene 5241) (P06401 whole entry, looked up): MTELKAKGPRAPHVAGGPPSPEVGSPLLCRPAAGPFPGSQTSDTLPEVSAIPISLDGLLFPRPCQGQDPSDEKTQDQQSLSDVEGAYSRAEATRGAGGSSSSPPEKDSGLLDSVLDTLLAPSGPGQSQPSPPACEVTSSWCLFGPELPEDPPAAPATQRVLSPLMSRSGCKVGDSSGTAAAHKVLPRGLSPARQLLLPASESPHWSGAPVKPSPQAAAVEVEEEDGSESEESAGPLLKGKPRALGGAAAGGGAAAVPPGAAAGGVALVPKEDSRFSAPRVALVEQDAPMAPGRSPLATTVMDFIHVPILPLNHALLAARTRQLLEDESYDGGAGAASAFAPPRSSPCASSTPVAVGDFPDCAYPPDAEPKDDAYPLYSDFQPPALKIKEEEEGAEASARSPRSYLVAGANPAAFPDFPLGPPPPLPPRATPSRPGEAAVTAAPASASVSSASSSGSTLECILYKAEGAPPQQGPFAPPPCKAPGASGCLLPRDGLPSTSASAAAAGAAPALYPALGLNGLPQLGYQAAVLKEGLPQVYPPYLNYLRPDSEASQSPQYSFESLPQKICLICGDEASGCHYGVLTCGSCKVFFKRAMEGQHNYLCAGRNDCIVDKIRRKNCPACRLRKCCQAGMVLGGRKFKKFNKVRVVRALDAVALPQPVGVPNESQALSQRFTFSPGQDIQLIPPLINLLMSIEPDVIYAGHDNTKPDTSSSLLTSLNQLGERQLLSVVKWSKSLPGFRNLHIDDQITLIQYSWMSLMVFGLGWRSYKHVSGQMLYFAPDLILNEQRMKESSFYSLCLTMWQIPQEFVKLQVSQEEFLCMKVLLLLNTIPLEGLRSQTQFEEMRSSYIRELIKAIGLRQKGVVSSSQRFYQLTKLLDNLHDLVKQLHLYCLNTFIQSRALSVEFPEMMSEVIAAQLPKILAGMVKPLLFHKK

CCc1nn(C)c(C(=O)NCc2ccc(C(C)(C)C)cc2)c1Cl
outcome [1]: inactive
outcome [2]: inactive
AC50 [3]: 4.69 µM (active)
outcome [4]: inactive
outcome [5]: inactive
AC50 [6]: 7.74 µM (active)

N#CC(CCc1ccc(Cl)cc1)(Cn1cncn1)c1ccccc1 (stereo not given)
outcome [7]: inactive
outcome [8]: inactive
outcome [9]: inactive
AC50 [10]: 22.5 µM (active)
outcome [11]: inactive
outcome [12]: inactive

CC(C)(C)c1ccc(CSc2cnn(C(C)(C)C)c(=O)c2Cl)cc1
outcome [3]: inactive
outcome [6]: inactive

COc1ccc(C(c2ccc(OC)cc2)C(Cl)(Cl)Cl)cc1
outcome [7]: inactive
outcome [8]: inactive
AC50 [10]: 15.2 µM (active)
outcome [11]: inactive

CCCC1COC(Cn2cncn2)(c2ccc(Cl)cc2Cl)O1 (stereo not given)
outcome [13]: inactive
outcome [14]: inactive
outcome [15]: inactive
outcome [16]: inactive
outcome [17]: inactive
outcome [18]: inactive
outcome [19]: inactive

CCNc1nc(Cl)nc(NCC)n1
outcome [13]: inactive
outcome [14]: inactive
outcome [15]: inactive
outcome [16]: inactive
outcome [17]: inactive
outcome [18]: inactive
outcome [19]: inactive

CCNc1nc(Cl)nc(NC(C)C)n1
outcome [13]: inactive
outcome [14]: inactive
outcome [15]: inactive
outcome [16]: inactive
outcome [17]: inactive
outcome [18]: inactive
outcome [19]: inactive

C=CC1(C)OC(=O)N(c2cc(Cl)cc(Cl)c2)C1=O (stereo not given)
outcome [7]: inactive
outcome [8]: inactive
outcome [10]: inactive
outcome [11]: inactive
outcome [12]: inactive
outcome [13]: inactive
outcome [14]: inactive
outcome [15]: inactive
outcome [16]: inactive
outcome [17]: inactive
outcome [18]: inactive
outcome [19]: inactive

COC(=O)N(OC)c1ccccc1COc1ccn(-c2ccc(Cl)cc2)n1
outcome [7]: inactive
outcome [8]: inactive
AC50 [10]: 13.6 µM (active)
outcome [11]: inactive
outcome [12]: inactive
AC50 [1]: 1.09 µM (active)
outcome [20]: inactive
AC50 [2]: 4.01 µM (active)
AC50 [3]: 14.9 µM (active)
outcome [4]: inactive
AC50 [5]: 38.3 µM (active)
outcome [13]: inactive
outcome [14]: inactive
outcome [15]: inactive
outcome [16]: inactive
outcome [17]: inactive
AC50 [6]: 7.9 µM (active)
outcome [18]: inactive
outcome [19]: inactive

CCCCNC(=O)n1c(NC(=O)OC)nc2ccccc21
outcome [1]: inactive
outcome [20]: inactive
outcome [2]: inactive
outcome [3]: inactive
outcome [4]: inactive
outcome [5]: inactive
outcome [6]: inactive

CO/C=C(/C(=O)OC)c1ccccc1Oc1cc(Oc2ccccc2C#N)ncn1
AC50 [1]: 3.91 µM (active)
outcome [20]: inactive
outcome [2]: inactive
AC50 [3]: 38.1 µM (active)
outcome [4]: inactive
outcome [5]: inactive
outcome [6]: inactive

CN(C)C(=S)SSC(=S)N(C)C
AC50 [1]: 24.3 µM (active)
outcome [20]: inactive
outcome [2]: inactive
outcome [3]: inactive
outcome [4]: inactive
outcome [13]: inactive
outcome [14]: inactive
AC50 [15]: 54.6 µM (active)
outcome [16]: inactive
outcome [17]: inactive
outcome [6]: inactive
AC50 [18]: 46.7 µM (active)
outcome [19]: inactive

CCOP(=S)(OCC)SCn1c(=O)oc2cc(Cl)ccc21
outcome [7]: inactive
outcome [8]: inactive
AC50 [10]: 32.8 µM (active)
outcome [11]: inactive

CON(C)C(=O)Nc1ccc(Cl)c(Cl)c1
outcome [7]: inactive
outcome [8]: inactive
outcome [11]: inactive
outcome [12]: inactive
